Reference: PubChem BioAssay (NCI)
Compounds without any hit were thinned out: in the full panel of roughly 79,000, 15% have a hit. Calls of active or inactive are those of the source. Rule as the data show it: active = growth inhibition above about 70%; inactive = the rest.

Assay: NCI Yeast Anticancer Drug Screen. Data for the rad50EPP+ strain (AID 151);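 also: 0% = growth of vehicle-treated control cultures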
Settings: S. cerevisiae rad50 mutant strain, active compounds read high
Procedure: Growth inhibition of yeast strains with defined genetic alterations is measured as a screen for potential anti-cancer activity. Selected strains with alterations in DNA damage repair or cell cycle control were exposed to compounds and growth inhibition was measured relative to vehicle treated controls. The strain used in this assay is rad50EPP+

Measured: growth inhibition

Cc1cc(O)c2c(c1)C(=O)C=C(Br)C2=O
active: at 3.7 µM 88% | at 11.0 µM 99% | at 33.0 µM 99% | at 100.0 µM 95%
inactive: at 1.2 µM 58%

O=C1C=CC(=O)N1c1ccc(I)cc1
active: at 3.7 µM 70% | at 11.0 µM 99% | at 33.0 µM 100% | at 100.0 µM 99%
inactive: at 1.2 µM 59%

Cc1ccccc1NC(=O)Cc1csc(N/N=C2\NC(=O)/C(=C/c3cccc([N+](=O)[O-])c3)S2)n1
inactive: at 1.2 µM 4% | at 3.7 µM 9% | at 11.0 µM 15% | at 33.0 µM 39% | at 100.0 µM 51%

Cc1cc(C(C)(C)CC(C)(C)C)cc(O)c1O
active: at 11.0 µM 79% | at 33.0 µM 83% | at 100.0 µM 88%
inactive: at 1.2 µM 44% | at 3.7 µM 69%

CCNc1ccc2c(c1)C(=O)N(OS(C)(=O)=O)C2=O
inactive: at 1.2 µM 7% | at 3.7 µM 6% | at 11.0 µM 7% | at 33.0 µM 11% | at 100.0 µM 27%

CCN(CC)CC(O)c1cc(-c2ccc(Cl)cc2)nc2c(-c3ccccc3)cccc12 (stereo not given)
inactive: at 1.2 µM -1% | at 3.7 µM 7%
active: at 11.0 µM 96% | at 33.0 µM 98% | at 100.0 µM 95%

Cc1cc(OCc2ccccc2)ccc1[N+](=O)[O-]
inactive: at 1.2 µM -2% | at 3.7 µM -2% | at 11.0 µM 5% | at 33.0 µM 57%
active: at 100.0 µM 75%

Cc1cc(Cl)nc2nc(Cl)c(N)cc12
inactive: at 1.2 µM -17% | at 3.7 µM -17% | at 11.0 µM -13% | at 33.0 µM 0% | at 100.0 µM 49%
